Measurements published in PubChem BioAssay (Tox21).
Results filed as inconclusive are left out. Where a call stands in place of a potency, no number is given. The source made the active and inactive calls. Calls come from the whole dose curve; as a rule, active = well fitted cell-killing curve with a large enough effect in the repeat runs; inconclusive = weak or mixed curves, or effect the other way; inactive = flat fitted curve, though single readings scatter.
Potency is the fitted concentration of half-maximal effect.

Test: qHTS RealTime-Glo MT Cell Viability Assay in HEK293 cells - 24 hour (AID 1224886); note: nearly all actives have a fitted effect of over 50% in size
Settings: RealTime-Glo luminescence; series mostly up to 76.8 µM
Outline: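 Reads taken at 0, 8, 16, 24, 32 and 40 h from the same wells. HEK293 cells (600/well) carried RealTime-Glo reagents from seeding, with compound added after a 5 h settle at 37 C.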
For `CC(CCc1ccc2c(c1)OCO2)NN` (stereo not drawn), the Potency was “inactive”. For `CO[Si](C)(OC)OC`, the Potency was “inactive”. With `CCC1(C)CC(=O)NC1=O` (stereo not drawn) the Potency was “inactive”. For `CC(=O)CC(c1ccc([N+](=O)[O-])cc1)c1c(O)c2ccccc2oc1=O` (stereo not drawn), the Potency was “inactive”. For `CSc1ccc(Oc2ccc(S(N)(=O)=O)cc2CN(C)C)cc1C`, the Potency was 49 µM (active). In the case of `COc1ccc([C@@H]2Sc3ccccc3NC(=O)[C@@H]2O)cc1`, the Potency is reported as “inactive”. With `Nc1nc(Cl)nc2c1ncn2[C@@H]1O[C@H](CO)[C@@H](O)[C@@H]1F` the Potency was 4.77 µM (active). In the case of `C=CC(C)(C)CC(=O)OC`, the Potency is reported as 1.38 µM (active). With `O=C(O)C(Cc1cc(I)c(O)c(I)c1)c1ccccc1` (stereo not drawn) the Potency was “inactive”. For `CC1=NN(c2ccc(C(=O)O)cc2)C(=O)C1`, the Potency was “inactive”. In the case of `CNC(=S)NC`, the Potency is reported as “inactive”. For `CCCCC(=O)O[C@]1(C(=O)CO)CC[C@H]2[C@@H]3CCC4=CC(=O)CC[C@]4(C)[C@H]3[C@@H](O)C[C@@]21C`, the Potency was “inactive”. In the case of `C1COCO1`, the Potency is reported as “inactive”. For `Cc1ccnc2ccccc12`, the Potency was “inactive”. For `CO[C@H]1O[C@H](CO)[C@@H](O)[C@H](O)[C@H]1O`, the Potency was “inactive”. In the case of `CC(=O)Oc1ccc(C(=C2CCCCC2)c2ccc(OC(C)=O)cc2)cc1`, the Potency is reported as “inactive”. With `CCc1cccc(N(C)C(N)=Nc2cccc3ccccc23)c1` the Potency was “inactive”. For `CCCCCCCC/C=C\CCCCCCCC(=O)OC`, the Potency was “inactive”. With `ON(Cc1ccccc1)Cc1ccccc1` the Potency was “inactive”. With `CCC(C)(C)C1CCC(O)CC1` (stereo not drawn) the Potency was “inactive”. In the case of `CC(C)(C)C(=O)O`, the Potency is reported as “inactive”. For `NCC1CCCC(CN)C1` (stereo not drawn), the Potency was “inactive”. With `Cc1occc1C(=O)Nc1ccc(C(=O)N2CCC(F)(F)/C(=C\C(=O)N3CCC(N4CCCCC4)CC3)c3ccccc32)cc1` the Potency was 5.43 µM (active).
